Molecules are shown by their SMILES. About 2,000 (0.91%) of roughly 220,000 compounds were called active. About 2% were inconclusive and are not listed. No stated cut-off is given here; in the data, inconclusive means inhibition above about 80% without an active follow-up result; inactive means below that; test concentration not stated here. A selection follows. Potency and affinity values are given separately.

This assay can be described thus: M. tuberculosis H37Rv growth inhibitors, H37Rv strain (AID 1626).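 Further: bacteria incubated seven days before Alamar blue readout; 0% = bacteria only wells and 100% = bacteria with antibiotic wells.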 Conditions: stronger effect = higher value, concentration not given here.
On to `CCOc1ccc(CC(=NCCc2ccccc2)C2=C(O)CC(C)(C)CC2=O)cc1OCC`, for which the inhibition was 6.31% (inactive).

For the compound `CCn1c(SCC(=O)Nc2ccc3c(c2)OCCO3)nnc1-c1c[nH]c2ccccc12`, the inhibition was -6.16% (inactive).

Take `O=C(Nc1cccc(C(F)(F)F)c1)c1cc(-c2cccs2)on1`: the inhibition was -6.91% (inactive). With `O=C(Nc1nn[nH]n1)c1cccc(Oc2ccccc2)c1` the figure was -4.2% (inactive). For the compound `COc1cccc(C(=O)Nc2nnc(-c3cccs3)s2)c1`, the inhibition is 8.53% (inactive). Consider `O=C(Nc1nnc(-c2cccs2)o1)c1ccco1`, for which the inhibition was 71.2% (inactive).

As for `CCCCNc1ccc(S(N)(=O)=O)cc1[N+](=O)[O-]`, the inhibition is -3.02% (inactive). With `COC(=O)C1C(O)=C(C=Nc2ccccc2)C(=O)CC1(C)C` (stereo unspecified) the figure was 18% (inactive); with `COC(=O)C1C(O)=C(C=Nc2cccc3ccccc23)C(=O)CC1(C)C` (stereo unspecified), 55% (inactive); with `CC1CCN(C(=O)c2ccc(N3CC4CC(C3)c3cccc(=O)n3C4)c([N+](=O)[O-])c2)CC1` (stereo unspecified), -2.48% (inactive).

For the compound `Nc1cc(=O)[nH]c(SCC(=O)Nc2ccccc2Sc2ccccc2)n1`, the inhibition is 0.31% (inactive). In the case of `Nn1c(SCc2ccc(F)cc2)nnc1-c1cccnc1`, the inhibition is 0.75% (inactive). With `Cc1cc(C)c2nc(/N=C(\N)NC(=O)c3ccccc3)nc(C)c2c1` the figure was 5.97% (inactive); with `Cc1ccc2nc(N=C(N)N)nc(C)c2c1`, 8.48% (inactive); with `Cc1nc(/N=C(\N)Nc2ccccc2)nc2ccccc12`, -4.15% (inactive). Take `CCCC(=O)N/C(N)=N/c1nc(C)c2cc(C)ccc2n1`: the inhibition was 31.5% (inactive).

Consider `O=C(NCCNC(=O)c1ccc([N+](=O)[O-])cc1)c1ccncc1`, for which the inhibition is -5.65% (inactive).

Regarding `O=S(=O)(Nc1cccc2cn[nH]c12)c1ccc(F)cc1`, the inhibition was -1.2% (inactive). With `C/C(=N\OCC(=O)NC12CC3CC(CC(C3)C1)C2)c1cc2ccccc2o1` the figure was 24.4% (inactive). The same measure for `CC(=O)NCCOc1ccc2oc3ccccc3c2c1`: 14.2% (inactive); for `O=C(c1ccccc1)N1CCCC(C(=O)N2CCN(c3ccccc3)CC2)C1` (stereo unspecified): -13.7% (inactive).

With `CC(=O)N(C)c1ccc(OCC(O)Cn2c3ccc(Cl)cc3c3cc(Cl)ccc32)cc1` (stereo unspecified), the inhibition is -0.39% (inactive). The same measure for `OC(COCC(F)(F)C(F)(F)C(F)(F)C(F)F)Cn1c2ccccc2c2ccccc21` (stereo unspecified): 47.2% (inactive); for `CCn1c(SCC(=O)Nc2nc(C)cs2)nnc1-c1cccnc1`: 10.4% (inactive). Turning to `O=C(NCc1cccnc1)/C(=C/c1ccc(-c2cccc(Cl)c2)o1)S(=O)(=O)c1ccccc1`, the inhibition was 56.8% (inactive).

Consider `O=C(NCc1cccnc1)c1ccc(-c2ccc(Cl)cc2)o1`, for which the inhibition was -1.29% (inactive).

One may read the inhibition as the drop in the measured response relative to a control, in per cent.

The record behind these values is PubChem BioAssay AID1626 (SRMLSC, 2009).
